14-3-3 Bad inh: disrupts binding of bovine 14-3-3 zeta to phospho-Bad peptide. inhibition, % at 21.7 µM. TR-FRET 14-3-3zeta/Dy647-pBad peptide displacement, 1 h. P63103. 0.71% of 220,000 active;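 active = inhibition above about 70%, limit read from the data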;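 note: 0% = full 14-3-3 plus peptide FRET controls and 100% = background without 14-3-3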
Target sequence (P63103 whole entry, looked up): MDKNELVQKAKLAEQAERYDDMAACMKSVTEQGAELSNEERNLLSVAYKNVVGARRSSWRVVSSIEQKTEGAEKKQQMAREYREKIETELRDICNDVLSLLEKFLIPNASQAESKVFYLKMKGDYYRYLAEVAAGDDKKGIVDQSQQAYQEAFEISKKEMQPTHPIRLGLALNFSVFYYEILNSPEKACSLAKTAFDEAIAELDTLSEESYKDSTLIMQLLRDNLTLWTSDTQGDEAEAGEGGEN
Mcl1-Bid inh: disrupts binding of human Mcl-1 to Bid peptide | Q07820 | TR-FRET Mcl-1/Bid-Dy647 peptide binding, 1536-well | 0.97% of 220,000 active | inhibition, % at 21.7 µM;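 active = compounds that cut the binding signal by more than half at the single screening dose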;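 note: His-tagged Mcl-1 with europium anti-His antibody binding Bid BH3 peptide; 0% = Mcl-1 plus peptide wells and 100% = peptide-only wells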
Target sequence (Q07820 whole entry, looked up): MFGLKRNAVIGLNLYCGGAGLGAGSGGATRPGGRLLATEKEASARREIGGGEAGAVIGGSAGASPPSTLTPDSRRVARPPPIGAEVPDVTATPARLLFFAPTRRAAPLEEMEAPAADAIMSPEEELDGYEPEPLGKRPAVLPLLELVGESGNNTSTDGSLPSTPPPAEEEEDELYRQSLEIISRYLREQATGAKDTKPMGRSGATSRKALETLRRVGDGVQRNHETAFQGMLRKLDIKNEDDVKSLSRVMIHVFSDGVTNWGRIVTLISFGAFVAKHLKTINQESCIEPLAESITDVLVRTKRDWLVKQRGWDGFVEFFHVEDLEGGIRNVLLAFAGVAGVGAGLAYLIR
Mcl-1 Bim block: disrupts Bim peptide binding to human Mcl-1; Q07820; Bead-based flow cytometry, Bim peptide-Mcl-1 binding; inhibition, % at 10 µM; 0.1% of 190,000 active; in the data active = inhibition above about 40%;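 note: 0% = no compound tracer wells and 100% = peptide blocker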
eIF4E 4G PPI: eIF4E/eIF4G interaction inhibition in translation initiation. TR-FRET eIF4E-eIF4GI(517-606) binding, 2 h. inhibition, % at 21.7 µM. 0.37% of 220,000 active;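 active = inhibition above about 30%, limit read from the data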;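 note: 0% = full FRET control wells and 100% = background wells lacking eIF4GI fragment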
Hck Nef HTS: inhibitors of human Hck kinase activated by Nef; Recombinant Hck-YEEI plus Nef, Z-Lyte FRET kinase assay; inhibition, % at 20 µM; 0.68% of 220,000 active; P08631;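 active = Hck-Nef kinase inhibition above about 50%, limit read from the data; inactive = inhibition below that limit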;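 note: 0% = DMSO with Hck plus Nef and 100% = Hck alone without Nef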
Mcl1-Noxa inh: disrupts binding of human Mcl-1 to Noxa peptide | TR-FRET Mcl-1/Noxa peptide binding, 2 h | inhibition, % at 21.7 µM | 1.5% of 220,000 active;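 active = compounds that cut the protein-peptide binding signal by more than 50% relative to plate controls in a single-dose test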;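 note: His-tagged Mcl-1 with rhodamine Noxa BH3 peptide and terbium anti-His antibody; 0% = Mcl-1 plus Noxa peptide wells and 100% = peptide-only wells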
Hck-Nef confirm: confirmation of Hck-Nef kinase inhibitors; shares compounds with Hck Nef HTS; Recombinant Hck-YEEI:Nef, Z-Lyte FRET kinase assay; calls only at 10 µM; 28% of 1,300 active;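 active = average inhibition of at least 50%, with Z-scores no higher than 3 in both the phospho-tyrosine peptide and fluorescence counterscreens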
* hit, by the source's call; i = inactive; nt = no result shown; + = active, no number. The list is not random: actives were taken first. Their share in the collection is about 3.5%.

SMILES	14-3-3 Bad inh	Mcl1-Bid inh	Mcl-1 Bim block	eIF4E 4G PPI	Hck Nef HTS	Mcl1-Noxa inh	Hck-Nef confirm
COCCOC(=O)c1[nH]c2c(c1C)C(=O)CC(c1ccc(F)cc1)C2 (stereo not drawn)	-4	-18	-1	2	0	5	nt
Cc1cc(C)c2c(c1)/C(=N\N=c1\sc3ccccc3n1C)C(=O)N2	3	-17	nt	-9	51*	26	i
CCc1ccc(CCC(=O)Nc2ccc(OC)cc2)o1	2	-35	-3	-5	7	11	nt
COc1ccc(CN(C(=O)CSc2nnc(-c3ccc(F)cc3)o2)c2ccc(F)cc2)cc1	3	5	-5	1	77*	-15	i
Nc1ccc(C(=O)OCC(=O)Nc2cc([N+](=O)[O-])ccc2F)cc1	6	-10	1	-1	5	11	nt
C/C(CC(=O)NC12CC3CC(CC(C3)C1)C2)=N\NC(=O)c1ccc(C)cc1	-6	-36	1	5	13	-11	nt
CN1CCN(S(=O)(=O)Cc2ccc(Cl)cc2)CC1	0	-28	nt	-3	-1	17	nt
CC(=O)OCCNc1cc(Sc2nc3ccccc3[nH]2)c2nonc2c1[N+](=O)[O-]	3	-106	-6	9	-1	61*	nt
Cc1cc(=O)n2[nH]c(-c3ccsc3-n3c(C)ccc3C)cc2n1	17	-87	nt	7	30	97*	nt
O=C(CSc1nc2ccccc2c(=O)n1-c1ccccc1)N/N=C/C=C/c1ccccc1[N+](=O)[O-]	-1	15	-1	3	-7	2	nt
CCOC(=O)c1ccc(NC(=O)c2ccccc2)cc1	-11	12	0	13	8	13	nt
COc1ccc(OC)c(C2=NOC(C(=O)N3CCCc4ccccc43)C2)c1 (stereo not drawn)	-6	-6	-1	6	1	15	nt
O=[N+]([O-])c1ccc2ncnc(Nc3ccc4c(c3)OCCO4)c2c1	-2	4	1	-2	12	33	nt
O=C1CCCC(=O)C1=C1SCCS1	-6	-5	-3	3	0	14	nt
CC(C)(C)SCCNC(=O)Nc1ccccc1	-1	-28	0	-1	-2	4	nt
Cc1cc(NC(=O)CSc2nnc(NC(=O)C3CC(=O)N(c4ccccc4)C3)s2)no1 (stereo not drawn)	35	51*	2	-4	5	-56	nt
COc1ccc(C2=CC3=C(Br)C(=O)C(C)(OC(=O)c4ccc(Cl)nc4)C(=O)C3=CO2)cc1 (stereo not drawn)	15	-10	nt	10	94*	53*	+
Cc1cccn2c(=O)c(/C=N/O)c(NCc3ccccc3)nc12	6	-13	nt	-2	21	-2	nt
O=[N+]([O-])c1cccnc1NCCNc1ncc(C(F)(F)F)cc1Cl	-4	11	0	3	1	6	nt
COc1ccc(CN2CCC(C(=O)N3CCCC(C)C3)CC2)cc1OC (stereo not drawn)	7	9	0	-3	-3	28	nt
CCOc1ccc(N=Nc2c(N)[nH][nH]c2=O)cc1	-8	-60	-4	-7	12	25	nt
O=C(c1cnn(C(=O)c2cccc(S(=O)(=O)N3CCOCC3)c2)c1)c1ccccc1O	4	-13	2	-3	129*	23	+
O=C(NC(=O)c1ccccc1Cl)Nc1ccc(-c2cnco2)cc1	48	-64	nt	-5	70*	-57	i
CNS(=O)(=O)c1ccc(NC(=O)c2ccccn2)cc1	-3	-7	-3	5	8	14	nt
O=S(=O)(O)c1cccc(N=Nc2c(O)ccc3ccccc23)c1	2	-36	nt	-6	85*	24	+
SMILES	14-3-3 Bad inh	Mcl1-Bid inh	Mcl-1 Bim block	eIF4E 4G PPI	Hck Nef HTS	Mcl1-Noxa inh	Hck-Nef confirm
Cc1cc(NC(=O)c2ccc(S(=O)(=O)N3CCc4ccccc43)cc2)no1	-15	-56	-1	0	52*	7	i
CC1(C)Cc2ccccc2C(Nn2cnnc2)=N1	2	-15	3	-2	2	-18	nt
CCCc1ccc(/C=C2\C(=O)c3ccccc3C(O)=C2C(=O)OCC)cc1	6	40	-5	3	-2	88*	nt
Cc1ccc(SC(C)C(=O)Nc2ccccc2-c2ccccc2)cc1 (stereo not drawn)	-1	3	-1	3	4	10	nt
CC1=CC(=O)c2c(O)ccc(O)c2C1=O	91*	99*	23	63*	60*	96*	+
COc1nc(Nc2nc3ccccc3c(=O)[nH]2)nc2ccc(C)cc12	48	-121	nt	-37	75*	-128	i
O=C(O)c1ccc(Nc2ncnc3scc(-c4ccccc4)c23)cc1	-2	-4	0	3	19	11	nt
Cc1cccc(-n2cnc(C(=O)N/N=C\c3ccc(Br)cc3)c2)n1	49	30	0	-28	80*	-16	i
Fc1cccc(Cc2noc(CN3CCCCC3CCc3ccccn3)n2)c1 (stereo not drawn)	-5	-69	1	1	-10	-7	nt
Cc1cc(C(=O)N/N=C2\CC(=O)c3ccccc32)c(C)n1-c1ccc(F)cc1	-2	-55	nt	-1	53*	11	i
CCCCSc1nnc(CCC)n1N	-2	1	-4	1	0	-5	nt
COc1cc(/C=C2/C(=N)N3C(c4ccccc4)=CSC3=NC2=O)ccc1OCC(=O)O	6	11	nt	4	79*	37	+
CC(C)C1Cc2[nH]c(=O)c(C(=O)O)cc2CO1 (stereo not drawn)	4	1	3	2	75*	6	i
O=C(NCC(=O)N(CCN1CCOCC1)C(C(=O)NC1CCCC1)c1ccccc1)c1cccs1 (stereo not drawn)	1	-24	0	1	20	-12	nt
CCOC(=O)c1cc2c(=O)n3cccc(C)c3nc2n(Cc2cccnc2)c1=N	nt	nt	nt	nt	32	nt	nt
COc1cccc(/C(N)=N/OC(=O)Cc2ccccc2[N+](=O)[O-])c1	-3	-10	-2	4	-6	9	nt
COCCCN(Cc1ccco1)C(=O)Cn1ncc2c(=O)oc3ccc(C)cc3c21	7	-16	nt	-2	20	11	nt
COC(=O)C1c2ccccc2-c2ccccc21	78*	6	-1	2	22	10	nt
Cc1ccc(NC(=O)c2cccnc2)cc1S(=O)(=O)N(C)C	-18	-22	0	2	19	-4	nt
COc1ccc2nc(C)cc(SCC(=O)Nc3c(C)cc(C)cc3C)c2c1	67	-9	2	9	51*	-4	i

Screens deposited in PubChem BioAssay by several laboratories.
